Test results published in PubChem BioAssay (NCI).
Where “and” joins values, the source holds several entries; their conditions need not be identical. Equal values may be shown once. The panel holds about 79,000 compounds, 15% with a hit somewhere; the sample as a whole holds those more often. A number with no mark means an inactive call. Calls of active or inactive are those of the source. No stated cut-off is given here; in the data, active means growth inhibition above about 70%; inactive means the rest.

Legend:
[1] = NCI Yeast Anticancer Drug Screen. Data for the rad52 strain (AID 147);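 further: 0% = growth of vehicle-treated control cultures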; settings: S. cerevisiae rad52 mutant growth inhibition, hits give high values
Procedure, shortened: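 Genetically altered yeast (DNA damage repair defect) treated with compound; inhibition calculated relative to vehicle.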

[2] = NCI Yeast Anticancer Drug Screen. Data for the wt1 strain (AID 149);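 further: 0% = growth of vehicle-treated wt1 cultures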; settings: S. cerevisiae wt1 strain (SPY 50644) growth inhibition, hits give high values
Procedure, shortened: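 Vehicle-normalised growth inhibition; strain wt1; compound exposure.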

[3] = NCI Yeast Anticancer Drug Screen. Data for the rad50EPP+ strain (AID 151);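 further: 0% = growth of vehicle-treated control cultures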; settings: S. cerevisiae rad50 mutant strain, hits give high values
Procedure, shortened: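 Strain rad50EPP+; compound exposure; % growth inhibition vs vehicle.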

[4] = NCI Yeast Anticancer Drug Screen. Data for the rad50 strain (AID 155);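 further: 0% = growth of vehicle-only cultures of the same strain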; settings: S. cerevisiae rad50 strain growth inhibition, hits give high values
Procedure, shortened: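 A DNA repair-deficient yeast mutant serves as the test organism; compound-induced growth inhibition is calculated against vehicle-treated cells.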

[5] = NCI Yeast Anticancer Drug Screen. Data for the mec2-1 strain (AID 157); settings: S. cerevisiae mec2-1 strain, hits give high values
Procedure, shortened: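 Cells of the genetically defined mec2-1 yeast strain are incubated with test compound. Inhibition of growth is calculated against vehicle-treated controls.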

[6] = NCI Yeast Anticancer Drug Screen. Data for the rad14 strain (AID 159);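 further: 0% = growth of vehicle-treated control cultures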; settings: S. cerevisiae rad14 strain growth inhibition, hits give high values
Procedure, shortened: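 Vehicle-treated cultures served as the baseline for growth inhibition of a DNA repair-mutant yeast strain exposed to each compound.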

[7] = NCI Yeast Anticancer Drug Screen. Data for the sgs1 mgt1 strain (AID 161);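 further: 0% = growth of cultures given vehicle only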; settings: S. cerevisiae sgs1 mgt1 strain, hits give high values
Procedure, shortened: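 Read-out: growth inhibition vs vehicle controls. Cells: mutant yeast strain deficient in DNA damage repair.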

[8] = NCI Yeast Anticancer Drug Screen. Data for the CLN2oe strain (AID 163);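 further: 0% = growth of vehicle-only control cultures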; settings: S. cerevisiae CLN2oe strain, hits give high values
Procedure, shortened: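 Strain altered in cell-cycle control, incubated with compound; growth compared to solvent-treated controls.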

[9] = NCI Yeast Anticancer Drug Screen. Data for the cln2 rad14 strain (AID 165);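 further: 0% = growth equal to vehicle treated cultures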; settings: S. cerevisiae cln2 rad14 strain, hits give high values
Procedure, shortened: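 The screen exposed genetically defined yeast (cln2 rad14) to test compounds and scored growth inhibition relative to vehicle-treated controls.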

[10] = NCI Yeast Anticancer Drug Screen. Data for the bub3 strain (AID 167); settings: S. cerevisiae bub3 mutant strain, hits give high values
Procedure, shortened: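 Inhibition values come from growth of compound-treated mutant yeast normalised to vehicle-treated controls.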

[11] = NCI Yeast Anticancer Drug Screen. Data for the wt2 strain (AID 169);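 further: 0% = growth of vehicle-treated yeast cultures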; settings: S. cerevisiae wt2 strain growth inhibition, hits give high values
Procedure, shortened: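 Steps: yeast strain treated with compound; growth recorded; inhibition calculated relative to cultures given vehicle alone.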

[12] = NCI Yeast Anticancer Drug Screen. Data for the mlh1 strain (AID 171);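 further: 0% = growth of vehicle-treated control cultures of the same strain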; settings: S. cerevisiae mlh1 strain growth inhibition, hits give high values
Procedure, shortened: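 Yeast screen: mutant strain plus compound, growth scored against vehicle control wells.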

[13] = NCI Yeast Anticancer Drug Screen. Data for the sgs1 strain (AID 173);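 further: 0% = growth of vehicle-only control cultures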; settings: S. cerevisiae sgs1 mutant, hits give high values
Procedure, shortened: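 Inhibition of yeast growth served as the measure. The mutant strain was treated with each compound, and growth was normalised to cultures receiving vehicle alone.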

[14] = NCI Yeast Anticancer Drug Screen. Data for the mlh1 rad18 strain (AID 175); settings: S. cerevisiae mlh1 rad18 strain growth inhibition, hits give high values
Procedure, shortened: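 Compound-treated yeast growth, normalised to vehicle controls. Strain bears defined DNA repair mutations.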

[15] = NCI Yeast Anticancer Drug Screen. Data for the rad18 strain (AID 177); settings: S. cerevisiae rad18 mutant growth inhibition, hits give high values
Procedure, shortened: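 Inhibition values reflect reduced yeast growth compared with vehicle-treated controls, using a strain engineered with a DNA damage repair defect.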

[16] = at 5.0 µM (retest, dose inferred, filed as 0.5)
[17] = at 50.0 µM (retest, dose inferred, filed as 5.0)

Structure (SMILES): CC(=O)C1=C(O)C2(C)c3c(O)c(C)c(O)c(C(C)=O)c3OC2(Sc2ccccc2)CC1=O (stereo not drawn)
- growth inhibition ([1]; at 1.2 µM): 24%
- growth inhibition ([1]; at 3.7 µM): 43%
- growth inhibition ([1]; at 11.0 µM): 54%
- growth inhibition ([1]; at 33.0 µM): 58%
- growth inhibition ([1]; at 100.0 µM): 86% (active)
- growth inhibition ([2]; at 1.2 µM): 21%
- growth inhibition ([2]; at 3.7 µM): 51%
- growth inhibition ([2]; at 11.0 µM): 55%
- growth inhibition ([2]; at 33.0 µM): 66%
- growth inhibition ([2]; at 100.0 µM): 89% (active)
- growth inhibition ([3]; at 1.2 µM): 23%
- growth inhibition ([3]; at 3.7 µM): 18%
- growth inhibition ([3]; at 11.0 µM): 30%
- growth inhibition ([3]; at 33.0 µM): 33%
- growth inhibition ([3]; at 100.0 µM): 52%
- growth inhibition ([4]; at 1.2 µM): 20%
- growth inhibition ([4]; at 3.7 µM): 20%
- growth inhibition [4, 16]: -15%
- growth inhibition ([4]; at 11.0 µM): 36%
- growth inhibition ([4]; at 33.0 µM): 53%
- growth inhibition [4, 17]: 85% (active)
- growth inhibition ([4]; at 50.0 µM): 63% and 7.1%
- growth inhibition ([4]; at 100.0 µM): 83% (active)
- growth inhibition ([5]; at 1.2 µM): 4%
- growth inhibition ([5]; at 3.7 µM): 24%
- growth inhibition [5, 16]: 22%
- growth inhibition ([5]; at 11.0 µM): 43%
- growth inhibition ([5]; at 33.0 µM): 54%
- growth inhibition [5, 17]: 93% (active)
- growth inhibition ([5]; at 50.0 µM): 68.6% and -7.9%
- growth inhibition ([5]; at 100.0 µM): 84% (active)
- growth inhibition ([6]; at 1.2 µM): 0%
- growth inhibition ([6]; at 3.7 µM): 5%
- growth inhibition ([6]; at 11.0 µM): 17%
- growth inhibition ([6]; at 33.0 µM): 30%
- growth inhibition ([6]; at 100.0 µM): 85% (active)
- growth inhibition [7, 16]: 9%
- growth inhibition [7, 17]: 91% (active)
- growth inhibition ([7]; at 50.0 µM): 48.1% and 0.4%
- growth inhibition ([8]; at 1.2 µM): -1%
- growth inhibition ([8]; at 3.7 µM): 34%
- growth inhibition ([8]; at 11.0 µM): 44%
- growth inhibition ([8]; at 33.0 µM): 52%
- growth inhibition ([8]; at 100.0 µM): 85% (active)
- growth inhibition [9, 16]: 50%
- growth inhibition [9, 17]: 94% (active)
- growth inhibition ([9]; at 50.0 µM): 68.8% and 4.6%
- growth inhibition ([10]; at 1.2 µM): 12%
- growth inhibition ([10]; at 3.7 µM): 40%
- growth inhibition [10, 16]: 36%
- growth inhibition ([10]; at 11.0 µM): 42%
- growth inhibition ([10]; at 33.0 µM): 51%
- growth inhibition [10, 17]: 91% (active)
- growth inhibition ([10]; at 50.0 µM): 59.5% and -0.65%
- growth inhibition ([10]; at 100.0 µM): 86% (active)
- growth inhibition ([11]; at 1.2 µM): 10%
- growth inhibition ([11]; at 3.7 µM): 34%
- growth inhibition ([11]; at 11.0 µM): 41%
- growth inhibition ([11]; at 33.0 µM): 54%
- growth inhibition ([11]; at 100.0 µM): 89% (active)
- growth inhibition ([12]; at 1.2 µM): 3%
- growth inhibition ([12]; at 3.7 µM): 23%
- growth inhibition ([12]; at 11.0 µM): 25%
- growth inhibition ([12]; at 33.0 µM): 38%
- growth inhibition ([12]; at 100.0 µM): 83% (active)
- growth inhibition ([13]; at 1.2 µM): 20%
- growth inhibition ([13]; at 3.7 µM): 35%
- growth inhibition ([13]; at 11.0 µM): 48%
- growth inhibition ([13]; at 33.0 µM): 55%
- growth inhibition ([13]; at 100.0 µM): 85% (active)
- growth inhibition [14, 16]: 14%
- growth inhibition [14, 17]: 89% (active)
- growth inhibition ([14]; at 50.0 µM): 61.6% and 6.3%
- growth inhibition ([15]; at 1.2 µM): 18%
- growth inhibition ([15]; at 3.7 µM): 39%
- growth inhibition ([15]; at 11.0 µM): 31%
- growth inhibition ([15]; at 33.0 µM): 47%
- growth inhibition ([15]; at 100.0 µM): 82% (active)
